PubChem BioAssay AID645 (SRMLSC, 2007)
In all, about 65,000 compounds went through this assay and about 450 (0.69%) were called active. What follows is part of a selection rich in actives, with near analogues and random picks from the rest. Values without a mark were called inactive.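 The calls were made as follows: active = HER2 level under 5% of the carrier-only control; inconclusive = no clear call, values can overlap the other calls; inactive = the rest.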

Molecular target: Receptor tyrosine-protein kinase erbB-2 (Homo sapiens) (UniProt P04626)
Sequence (P04626 whole entry, looked up): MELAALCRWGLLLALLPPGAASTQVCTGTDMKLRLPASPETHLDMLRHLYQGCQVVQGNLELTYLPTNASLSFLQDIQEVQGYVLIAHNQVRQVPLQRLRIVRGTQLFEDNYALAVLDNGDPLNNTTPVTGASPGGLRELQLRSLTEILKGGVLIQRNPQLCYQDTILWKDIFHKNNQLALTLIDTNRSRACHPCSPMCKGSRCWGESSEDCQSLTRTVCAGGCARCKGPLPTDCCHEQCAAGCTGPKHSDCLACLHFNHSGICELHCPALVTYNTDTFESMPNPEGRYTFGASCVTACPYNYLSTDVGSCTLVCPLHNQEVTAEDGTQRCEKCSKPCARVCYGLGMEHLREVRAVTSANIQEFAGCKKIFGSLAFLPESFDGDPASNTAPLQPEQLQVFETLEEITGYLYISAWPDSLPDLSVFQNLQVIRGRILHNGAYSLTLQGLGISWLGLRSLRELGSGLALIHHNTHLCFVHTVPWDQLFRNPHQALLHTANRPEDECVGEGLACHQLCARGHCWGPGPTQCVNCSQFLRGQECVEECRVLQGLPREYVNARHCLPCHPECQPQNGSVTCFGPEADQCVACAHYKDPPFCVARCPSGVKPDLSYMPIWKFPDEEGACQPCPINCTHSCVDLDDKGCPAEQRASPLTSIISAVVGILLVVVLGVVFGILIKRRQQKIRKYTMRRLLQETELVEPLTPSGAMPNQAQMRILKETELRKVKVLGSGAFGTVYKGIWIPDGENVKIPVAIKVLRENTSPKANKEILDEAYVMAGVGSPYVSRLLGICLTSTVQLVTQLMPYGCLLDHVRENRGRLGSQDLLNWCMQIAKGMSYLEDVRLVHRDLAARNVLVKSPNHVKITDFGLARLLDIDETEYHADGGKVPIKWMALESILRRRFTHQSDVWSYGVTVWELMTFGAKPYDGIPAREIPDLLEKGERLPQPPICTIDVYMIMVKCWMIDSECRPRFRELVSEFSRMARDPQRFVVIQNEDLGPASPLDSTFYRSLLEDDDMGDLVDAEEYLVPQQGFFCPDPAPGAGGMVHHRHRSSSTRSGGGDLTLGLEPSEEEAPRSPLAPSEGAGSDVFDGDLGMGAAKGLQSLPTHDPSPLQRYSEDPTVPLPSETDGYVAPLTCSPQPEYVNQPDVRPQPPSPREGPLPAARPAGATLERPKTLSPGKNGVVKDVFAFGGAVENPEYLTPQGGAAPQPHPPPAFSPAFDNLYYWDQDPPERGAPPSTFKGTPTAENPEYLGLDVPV
Assay: reducers of endogenous HER2 protein levels – SKBR-3 cells, AlphaScreen, 66K library, primary screen (AID 645);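 also: 100% = DMSO carrier and 0% = 500 nM PU-H71 HSP90 inhibitor; lower value means stronger loss of Her2 protein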
Conditions: SKBR-3 HER2 protein level, 18-24 h, at 10 µM, hits give low values

Row | Compound | HER2 level % of control
1 | CCCCCCC(=O)N(O)C1CC(=O)N(c2ccccc2)C1=O (stereo not given) | 81.1%
2 | CCC(=NC1CC(C)(C)NC(C)(C)C1)C1=C(O)CC(C)(C)CC1=O | 76%
3 | COc1ccc(-c2c(C)nn3c(N4CCC(C(=O)N5CCCCC5)CC4)cc(C)nc23)cc1OC | 83.2%
4 | COc1cccc(NC(=O)C(C)Oc2ccccc2)c1 (stereo not given) | 87.6%
5 | O=C(Nc1cc(=O)[nH]c2ncnn12)c1ccccc1Cl | 92%
6 | CCc1cc2c(=O)c(-c3ccon3)c(N)oc2cc1OC | 49.1%
7 | Cc1nc2cc(S(=O)(=O)C(F)(F)F)ccc2s1 | -17.7% (active)
8 | CC(C)(C)n1nnnc1C(c1ccc2ncccc2c1)N1CCSCC1 (stereo not given) | 92.2%
9 | CC(C)(C)NC(=O)Cn1nnc(-c2ccccc2Cl)n1 | 75.9%
10 | O=C1c2oc3ccccc3c(=O)c2C(c2cccc(O)c2)N1c1ccccn1 (stereo not given) | 95%
11 | O=C(NCc1cccs1)c1ccc2c(c1)ncn2C1CCCC1 | 121%
12 | N#Cc1ccc(CSc2nnc(-c3ccccn3)n2-c2ccc(Cl)cc2)cc1 | 41.4%
13 | O=C(CN1C(=O)CCC1=O)Nc1ccc(S(=O)(=O)N2CCOCC2)cc1 | 103%
14 | CCCc1nc(SCC(=O)Nc2ccccc2OC)c2c(=O)n(C)c(=O)n(C)c2n1 | 31%
15 | COC(=O)c1ccc(NC(=O)C(C)N2C(=O)c3ccccc3C2=O)cc1 (stereo not given) | -18.9% (active)
16 | Cc1cc(C)nc(SCc2ccccc2C#N)n1 | 112%
17 | CCn1c(SCC(=O)NCC2CCCO2)nc2cc(S(=O)(=O)N3CCCCC3)ccc21 (stereo not given) | -27.6% (active)
18 | COc1cccc(C(=O)Nc2c3c(nn2-c2cccc(C)c2C)CS(=O)(=O)C3)c1OC | 119%
19 | CCCC(C)n1[nH]c(=O)c2c(C)cc(C)nc21 (stereo not given) | 90.1%
20 | Cc1c(NC(=O)c2coc(=O)c(Br)c2)c(=O)n(-c2ccccc2)n1C | -15.4% (active)

Row | Compound | HER2 level % of control
21 | COc1ccc(OCC(=O)OCCN(C)C)cc1 | 117%
22 | COc1ccc(-c2cc3n(n2)CCc2nc4ccccc4n2-3)cc1 | 74.2%
23 | O=C1c2ccccc2C(=O)N1CCc1nn[nH]n1 | 90.3%
24 | COc1cc(C2C(C(=O)c3ccc(C)o3)=C(O)C(=O)N2Cc2cccnc2)ccc1O (stereo not given) | 154%
25 | COc1ccccc1N1CCN(Cc2nnnn2CCc2ccccc2)CC1 | 102%
26 | COc1ccc(-c2nnc(SC(C)C#N)o2)cc1 (stereo not given) | 127%
27 | CCOc1ccc(OCc2ccc(C(=O)Nc3cccc(C)n3)o2)cc1 | 68.1%
28 | CCC(=O)c1cc2c(cc1NC(=O)c1cccs1)OCCO2 | 102%
29 | c1ccc(-n2ncc(-c3nn[nH]n3)n2)cc1 | 88.5%
30 | Cc1ccccc1N1CC(c2nc3ccccc3[nH]2)CC1=O (stereo not given) | 99.4%
31 | Cc1cc(NC(=O)CN2CCCCC2C)nc2c1c(=O)oc1ccccc12 (stereo not given) | 70%
32 | CCCC(NS(=O)(=O)c1ccc(OC)cc1)C(=O)O (stereo not given) | 96.9%
33 | Cn1c(=O)c2c(nc(N3CCCCCC3)n2CC(O)COc2ccc(Cl)cc2)n(C)c1=O (stereo not given) | 89%
34 | CC(=O)c1c(C)n(-c2ccc(N(C)C)cc2)c2ccc(OCC(N)=O)cc12 | 64.8%
35 | COc1ccc(N2CCN(CCNC(=O)c3nnc(Cc4c(F)cccc4Cl)o3)CC2)cc1 | 103%
36 | N#CCCn1cnc2ccccc21 | 106%
37 | CS(=O)(=O)c1ccc2nc(NC(=O)C3CCCCC3)sc2c1 | 45.1%
38 | COc1ccccc1-c1nnc(SCC(=O)Nc2cc(C)on2)o1 | 92.1%
39 | O=C(NCc1ccco1)C1CCCN(S(=O)(=O)c2cnc[nH]2)C1 (stereo not given) | 105%
40 | O=C(C1CCN(S(=O)(=O)c2cccs2)CC1)N1CCCCCC1 | 100%

Row | Compound | HER2 level % of control
41 | COC(=O)[C@H](Cc1ccccc1)NC(=O)N1CC(C)OC(C)C1 (stereo not given in full) | 108%
42 | Cc1ccc(OCC(O)CN2CCN(CC(O)COc3ccc(C)cc3Cl)CC2)c(Cl)c1 (stereo not given) | 65.4%
43 | CCN1CCc2c(C#N)c(NCc3ccccc3)nc(NCCO)c2C1 | 94.1%
44 | CCOC(=O)C1CCCN(C(=O)c2sc3nc(C)nc(N4CCOCC4)c3c2C)C1 (stereo not given) | 87.2%
45 | CC(=O)Nc1nc(C)c(Cc2ccccc2)c(=O)[nH]1 | 142%
46 | Cc1cc(C)c2c(c1)c(C)cc1nnc(SCC(=O)NCc3ccco3)n12 | 104%
47 | CC(=O)Nc1ccc(S(=O)(=O)N2CCCC2C(=O)O)cc1 (stereo not given) | 162%
48 | CC1CCc2c(sc3c2C2=NS(=O)(=O)CCN2C=N3)C1 (stereo not given) | 111%
49 | COc1cc(Br)cc(/C=N/c2ncn[nH]2)c1O | 92.3%
50 | c1ccc2cc(OCCN3CCCC3)ccc2c1 | -25.1% (active)
51 | CCCc1[nH]nc2c1C(c1ccc(Br)s1)C(C#N)=C(N)O2 (stereo not given) | 124%
52 | CC1=C(C)CC2C(=O)N(c3cccc4ccccc34)C(=O)C2C1 (stereo not given) | 102%
53 | CN(C)c1nc2n(c(=O)n1)CCO2 | 93.2%
54 | CCN(CC)C(=O)C1CCC(C)(C(=O)O)C1(C)C (stereo not given) | 100%
55 | COCC(C)N=CC1=C(O)CC(C)(C)CC1=O (stereo not given) | 118%
56 | COc1ccccc1C(=O)N1CCNC(=O)C1CC(=O)Nc1ccc(Cl)cc1 (stereo not given) | 67.3%
57 | Cc1c(CN2CCC(C)CC2)c(=O)n(-c2ccccc2)n1C | 107%
58 | O.O.O.O=S(=O)([O-])OC[C@H]1O[C@@H](O[C@]2(COS(=O)(=O)[O-])O[C@H](OS(=O)(=O)[O-])[C@@H](OS(=O)(=O)[O-])[C@@H]2OS(=O)(=O)[O-])[C@H](OS(=O)(=O)[O-])[C@@H](OS(=O)(=O)[O-])[C@@H]1OS(=O)(=O)[O-].[Al] | 102%
59 | CCCCNC(=O)c1c[nH]c2ccc(S(=O)(=O)Nc3ccc(OCC)cc3)cc2c1=O | 54.9%
60 | O=C(NCCCN1CCN(C2CCCCC2)CC1)Nc1ccccc1C(F)(F)F | 82.5%
